High-throughput results as filed in PubChem BioAssay.
TrxR1 substrate = qHTS Assay for Substrates of Mammalian Selenoprotein Thioredoxin Reductase 1 (TrxR1): qHTS. Potency, µM (series often up to 114 µM), for inactives: at the highest dose activity change, negative = substrate turnover. purified TrxR1 substrate turnover, NADPH consumption readout. Thioredoxin reductase 1, cytoplasmic (Rattus norvegicus), O89049. 390,000 tested, 0.01% active. AID 588456, 2011; further: on the % scale 0 is the no-effect control and ±100 the full control effect; nearly all actives have a fitted effect of over 50% in size
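Rat TrxR1, dispensed at 90 nM, was prereduced with 400 uM NADPH (final) for 5 min at ~22 deg C, then incubated with compound 15 min before 400 uM selenite. A first-read NADPH fluorescence drop versus no-compound background flagged substrates.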
GALK inh = qHTS Assay for Inhibitors of Human Galactokinase (GALK); P51570; Purified GALK, Kinase-Glo residual ATP luminescence; Potency, µM (highest dose often 57.5 µM), for inactives: top-dose activity change, negative = inhibition, hits mostly inhibitors; 270,000 tested, 0.007% active; further: on the % scale 0 is the no-effect control and ±100 the full control effect
Target sequence (P51570 whole entry, looked up): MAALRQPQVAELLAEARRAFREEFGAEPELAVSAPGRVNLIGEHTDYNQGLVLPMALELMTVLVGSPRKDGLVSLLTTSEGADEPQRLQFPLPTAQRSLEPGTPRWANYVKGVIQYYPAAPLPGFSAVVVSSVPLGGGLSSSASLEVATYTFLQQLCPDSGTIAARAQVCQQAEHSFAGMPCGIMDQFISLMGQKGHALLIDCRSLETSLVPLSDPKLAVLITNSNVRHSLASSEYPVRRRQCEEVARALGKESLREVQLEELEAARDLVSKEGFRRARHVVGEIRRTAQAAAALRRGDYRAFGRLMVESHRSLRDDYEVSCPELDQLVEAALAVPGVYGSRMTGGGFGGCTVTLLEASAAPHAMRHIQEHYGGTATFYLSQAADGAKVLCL
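ATP-depletion format; final 35 uM ATP, 100 uM D-galactose, 5 nM enzyme; pH 8.0 HEPES/Mg2+ buffer; 60 min RT; luminescence read 10 min after detection reagent.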
Nrf2 ARE act = qHTS of Nrf2 Activators; Potency, µM (series often up to 46.1 µM), for the others: at the top dose activation, actives largely listed as activators; AREc32 ARE-luciferase reporter (MCF7-derived line), luminescence, 24 h; 410,000 tested, 0.31% active; further: % of control where 0% means no effect; nearly all actives have a fitted effect of over 65% in size
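Luminescent ARE reporter assay in AREc32_Fluc cells: overnight plating at 37 deg C, 24 hr compound incubation, Steady-Glo added, 30 min RT before reading.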
Nrf2 block = Nrf2 qHTS screen for inhibitors | A549 ARE-Fluc reporter, luciferase luminescence, 18-24 h | Potency, µM (doses to about 46 µM), inactives show at the top dose activity change, negative = inhibition, hits mostly inhibitors | 360,000 tested, 2.1% active | AID 504444, 2011; further: on the % scale 0 is the no-effect control and ±100 the full control effect; nearly all actives have a fitted effect of over 60% in size
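Nrf2 function is reported as luminescence of an ARE-controlled luciferase in A549 cells. Compounds were tested at several concentrations, and a CellTiter-Fluor read on the same wells flagged cytotoxicity.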
A549 tox = Nrf2 qHTS screen for inhibitors: counterscreen for cytotoxicity; A549 ARE-Fluc cells, CellTiter-Fluor viability, 18-24 h; Potency, µM (top dose mostly 46 µM), without a hit: top-dose activity change, negative = cytotoxicity, most hits filed as inhibitors; 390,000 tested, 0.16% active; further: on the % scale 0 is the no-effect control and ±100 the full control effect
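Cytotoxicity counterscreen: CellTiter-Fluor fluorescence was measured in A549 ARE_Fluc cells after 18-24 h of compound exposure in a concentration series. The subsequent BugLite luminescent read reports ARE-luciferase activity.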
rTrxR1 inhibitor = qHTS Assay for Inhibitors of Mammalian Selenoprotein Thioredoxin Reductase 1 (TrxR1): qHTS; AID 588453, 2011; recombinant rTrxR1, NADPH fluorescence consumption, selenite substrate; Potency, µM (highest dose often 114 µM), for the others: at the highest dose activity change, negative = inhibition, actives largely listed as inhibitors; 390,000 tested, 1% active; further: on the % scale 0 is the no-effect control and ±100 the full control effect; nearly all actives have a fitted effect of over 65% in size
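Rat TrxR1 (90 nM in the dispensed reagent) was pre-reduced with 400 uM NADPH for 5 min at room temperature, then incubated with compound for 15 min. After 400 uM selenite was added, NADPH fluorescence (Ex 340/Em 450 nm) was followed for 8 min.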
* = called active by the depositor; ? = inconclusive; nt = not tested or not shown; [ ] = another dose, or the depositor's remark. This is a sample that favours compounds with a hit; in the whole collection about 3% have one here. The call rests on the fitted dose curve; in most records, active means well fitted curve in the direction sought with a large enough effect; inconclusive means small, poorly fitted or top-dose-only effect, or another doubt; inactive means no such curve, though single readings can be large; an effect the other way counts as inactive or inconclusive. Potency means the concentration at half of the fitted maximal effect.

SMILES | TrxR1 substrate | GALK inh | Nrf2 ARE act | Nrf2 block | A549 tox | rTrxR1 inhibitor
COc1cc(NCCCCC(C)N)c2nccc(C)c2c1 (centres undefined) | nt | nt | -6% | nt | nt | nt
COc1cccc(-c2n[nH]c(=S)n2Cc2ccco2)c1 | -6% | 1% | 13% | -2% | -2% | 40µM*
COC(=O)C(CC(=O)c1ccc(Br)cc1)n1cccn1 (centres undefined) | 10% | -2% | 0% | 3% | 0% | 8.9µM*
CC(C)C[C@H](NC(=O)c1nc[nH]c1C(=O)N1CCNCC1)C(=O)OCc1ccccc1 | 1% | nt | 0% | 7% | 8% | 10%
O=C1NC(c2ccccc2)=N/C1=C/c1ccco1 | -2%[57.1 µM] | 0% | 4µM* | ? | -11% | -16%[57.1 µM]
O=C(O)c1cc(/C=C/C(=O)c2cc(F)ccc2O)c2c(c1)COCO2 | -11% | nt | 6% | -8% | 9% | 45µM*
O=S(=O)(c1nccs1)N1CCN(c2nc(-c3cccs3)nc3ccccc23)CC1 | 9% | nt | nt | ? | -1% | 18%
COc1cccc(-c2cnc(C(O)c3cccc(C)c3C)[nH]2)c1 (centres undefined) | nt | nt | 1% | nt | nt | nt
O=C1CS(=O)(=O)N(Cc2ccc(F)cc2)c2ccccc21 | -6% | nt | 3% | 19% | 0% | 45µM*
O=C(COc1ccccc1F)Nc1nnc(SCc2cc(=O)c3ccccc3[nH]2)s1 | -2%[57.1 µM] | nt | -1% | nt | 20% | 12%[57.1 µM]
Cc1cccc(Cl)c1NC(=O)N1CCN(c2ccnc3cc(Cl)ccc23)CC1 | 1% | nt | 0% | 9.2µM* | -11% | 13%
Cc1cccc(OCC(=O)Nc2ccc(-c3nc4ccccc4o3)cc2)c1C | 8% | nt | 5% | 21µM* | -3% | 27%
Cc1ccnc(SCc2cc(=O)c(OC(=O)c3ccc(S(=O)(=O)N4CCCC4)cc3)co2)n1 | 3% | 2% | -1% | 2% | -6% | 28µM*
CCC(=O)NC(c1ccc(F)cc1)c1cc(Cl)c2cccnc2c1O (centres undefined) | nt | nt | nt | ? | -11% | nt
COc1cccc(CN2CCNC(=O)C2CC(=O)O)c1OC (centres undefined) | -1% | -1% | 0% | -5% | -1% | ?
CCCCNc1nc2c(c(=O)n(C)c(=O)n2C)n1CC(O)COc1ccccc1C (centres undefined) | -8% | nt | 5% | -8% | -6% | -16%
O=C1CCCC2=C1C(c1cccc(O)c1)C1=C(N2)c2ccccc2C1=O (centres undefined) | -13% | 10% | 0% | -4% | -13% | 79µM*
COc1ccc(N2CCN(C(=S)Nc3ccc(C)cc3)CC2)cc1 | 5% | 3% | 0% | 0% | -18% | 18%
CC1(c2nnc(Cc3ccccc3)o2)CC(c2ccc(OC(F)(F)F)cc2)=NO1 (centres undefined) | 6%[57.1 µM] | nt | 1% | 23µM* | -12% | 15%[57.1 µM]
CNCc1nc(-c2ccc[nH]2)c2cc(Cl)ccc2n1 | -5%[0.0914 µM] | nt | nt | nt | nt | -15%
O=C(NCCO)c1ccc2nc(-c3ccco3)c(-c3ccco3)nc2c1 | -3% | 1% | ? | 8% | -16% | 8.9µM*
